The values that follow come from PubChem BioAssay (EPA / NIEHS).

The target in assay [1] is Paired box protein Pax-6 (Homo sapiens) (UniProt P26367). Nature of the assay: ATG_Pax6_CIS: Attagene CIS-FACTORIAL HepG2 Assay for human Paired Box 6 (PAX6) (AID 2282956). The conditions noted are these: HepG2 CIS-FACTORIAL PAX6 reporter transcription, RNA readout; actives raise or lower the signal. The procedure, abridged:
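DMSO-referenced bidirectional fits of reporter mRNA fluorescence; HepG2 with transient cis-promoter MRTUs, 24 h post-dose, RT-PCR plus capillary electrophoresis detection.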

A short description of assay [2]: ATG_PXRE_CIS: Attagene CIS-FACTORIAL HepG2 Assay for human Pregnane X Receptor Element (PXRE) (AID 2282957). The settings on record: HepG2 Attagene CIS-FACTORIAL PXRE reporter, mRNA; actives raise or lower the signal. The procedure, abridged:
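Using HepG2 transfected with multiple reporter transcription units, endogenous factor-driven transcription was scored as reporter mRNA after 24 h exposure.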

The nature of assay [3]: ATG_PPRE_CIS: Attagene CIS-FACTORIAL HepG2 Assay for human Peroxisome Proliferator-activated Response Element (PPRE) (AID 2282958). The conditions noted are these: HepG2 PPRE cis-element reporter, Attagene transcription factor profiling; actives raise or lower the signal. In outline: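 After human HepG2 hepatoma cells were transiently transfected with cis-promoter reporter constructs, they were exposed to test chemicals for 24 hours. Reporter RNA was then reverse-transcribed, PCR-amplified, FAM-labeled, HpaI-digested and quantified by capillary electrophoresis.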

Assay [4] can be described thus: ATG_RORE_CIS: Attagene CIS-FACTORIAL HepG2 Assay for human RAR-related Orphan Receptor Element (RORE) (AID 2282959). The settings on record: HepG2 Attagene cis-factorial RORE reporter, mRNA; actives raise or lower the signal. The procedure, abridged:
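Measured here: transcript induction of a cis-regulated reporter in HepG2 cells transiently transfected via FuGene 6. After 24 h, RNA was processed by RT-PCR and fluorescent capillary electrophoresis; DMSO defined baseline activity.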

Assay [5] is described as follows: ATG_Sox_CIS: Attagene CIS-FACTORIAL HepG2 Assay for human SRY-box transcription factor (SOX) (AID 2282960). The settings on record: HepG2 Attagene cis-factorial SOX reporter, mRNA; actives raise or lower the signal. In outline: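 Using transiently transfected HepG2 cells, reporter transcription driven by cis elements was assessed 24 h after dosing. Signal was fluorescence of capillary-separated RT-PCR products, with DMSO defining baseline activity.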

Assay [6] has as its target Transcription factor Sp1 (Homo sapiens) (UniProt P08047). Nature of the assay: ATG_Sp1_CIS: Attagene CIS-FACTORIAL HepG2 Assay for human Specificity Protein 1 (Sp1) (AID 2282961). The settings on record: HepG2 Sp1 cis-reporter transcription, actives raise or lower the signal. The procedure, abridged: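 After transient transfection of HepG2 cells with cis-promoter reporter units and 24 h chemical treatment, reporter transcripts were quantified by RT-PCR and capillary electrophoresis fluorescence. Gain- and loss-of-signal fitted against DMSO.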

The nature of assay [7]: ATG_SREBP_CIS: Attagene CIS-FACTORIAL HepG2 Assay for human Sterol Regulatory Element Binding (SREBP) (AID 2282962). The settings on record: HepG2 Attagene cis-factorial SREBP reporter, mRNA; actives raise or lower the signal. The procedure, abridged:
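In this cis-format assay, HepG2 liver cells express reporters controlled by promoter elements responsive to native transcription factors. Exposure lasts 24 h; reporter mRNA fluorescence from capillary electrophoresis gives the signal, fitted bidirectionally against DMSO.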

Assay [8] addresses Signal transducer and activator of transcription 3 (Homo sapiens) (UniProt P40763). The assay is described as follows: ATG_STAT3_CIS: Attagene CIS-FACTORIAL HepG2 Assay for human Signal Transducer and Activator of Transcription 3 (STAT3) (AID 2282963). The settings on record: HepG2, Attagene cis-factorial STAT3 reporter transcription; actives raise or lower the signal. The procedure, abridged: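 Cis-factorial format: endogenous transcription factors in HepG2 drive transfected reporter units. After 24 h treatment, reporter RNA was reverse-transcribed, amplified, FAM-labelled and HpaI-digested before CE analysis; activity scored in both directions against DMSO.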

The nature of assay [9]: ATG_TA_CIS: Attagene CIS-FACTORIAL HepG2 Assay for human TA Basal Promoter (AID 2282964). The conditions noted are these: HepG2 Attagene CIS-factorial TA basal promoter reporter; actives raise or lower the signal. The procedure, abridged: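 Fluorescence from labelled RT-PCR reporter fragments, separated by capillary electrophoresis, gives the signal. Cells: HepG2 transiently carrying multiple reporter units, 24 h chemical dosing. Gain or loss relative to DMSO.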

The nature of assay [10]: ATG_TCF_b_cat_CIS: Attagene CIS-FACTORIAL HepG2 Assay for human T-Cell-Factor with beta-catenin (TCF/b-cat) (AID 2282965). The settings on record: HepG2 TCF/beta-catenin cis-reporter transcription, actives raise or lower the signal. The procedure, abridged:
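Measured: reporter mRNA in HepG2 transiently transfected with cis-promoter reporter units, 24 h after chemical addition. Fitting was bidirectional, DMSO as negative control.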

Assay [11] can be described thus: ATG_TAL_CIS: Attagene CIS-FACTORIAL HepG2 Assay for human TAL Basal Promoter (AID 2282966).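 Further: background control endpoint measuring basal TAL promoter reporter mRNA not a specific factor.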 The settings on record: HepG2 Attagene cis-factorial TAL promoter reporter; actives raise or lower the signal. In outline:
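After 24 hours of chemical exposure, transfected HepG2 cells yielded RNA that was converted to 6-FAM-labelled, HpaI-digested reporter fragments for capillary electrophoresis. Values derive from bidirectional fitting against DMSO controls.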

Assay [12] is described as follows: ATG_TGFb_CIS: Attagene CIS-FACTORIAL HepG2 Assay for human Transforming Growth Factor (TGF) (AID 2282967). The conditions noted are these: HepG2 Attagene CIS TGFb reporter, mRNA transcription; actives raise or lower the signal. In outline: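 Bidirectional fitting relative to DMSO gave the endpoint. Underlying data: reporter mRNA from HepG2 cells carrying transiently transfected cis-regulated reporter constructs, harvested 24 h after dosing and analyzed by RT-PCR and capillary electrophoresis.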

A short description of assay [13]: ATG_VDRE_CIS: Attagene CIS-FACTORIAL HepG2 Assay for human Vitamin D Receptor Element (VDRE) (AID 2282968). The settings on record: HepG2 VDRE cis-reporter transcription, actives raise or lower the signal. In outline: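 Measures endogenous factor activity through cis-element-driven reporter transcripts in transiently transfected HepG2. Cells are treated 24 h; reporter mRNA is quantified by RT-PCR and capillary electrophoresis; fitting is bidirectional.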

Assay [14] concerns the target Estrogen receptor (Homo sapiens) (UniProt P03372). The assay is described as follows: ATG_ERa_TRANS: Attagene TRANS-FACTORIAL HepG2 Assay for human Estrogen Receptor alpha (ERa) (AID 2282970; active means hit-call score of the fitted dose curve at least 0.9, where 1 is the maximum). The settings on record: HepG2 Attagene TRANS ERa GAL4 reporter, mRNA. In outline:
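Liver-derived HepG2 cells expressing chimeric nuclear receptor-Gal4 proteins from transient transfection were exposed for 24 hours. Gain of reporter mRNA signal versus DMSO, read by capillary electrophoresis of FAM-labelled PCR products, was recorded.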

The target in assay [15] is X-box-binding protein 1 (Homo sapiens) (UniProt P17861). Nature of the assay: ATG_Xbp1_CIS: Attagene CIS-FACTORIAL HepG2 Assay for human X-box Binding Protein 1 (XBP1) (AID 2282972). The settings on record: HepG2 XBP1 cis-element reporter, Attagene multiplex; actives raise or lower the signal. In outline: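 Changes in reporter transcript abundance, read by RT-PCR and capillary electrophoresis, reflect endogenous transcription factor activity. Transfected HepG2 cells received compound for 24 hours; DMSO defined baseline for bidirectional analysis.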
Sequence of X-box-binding protein 1 (Homo sapiens) (P17861 whole entry, looked up): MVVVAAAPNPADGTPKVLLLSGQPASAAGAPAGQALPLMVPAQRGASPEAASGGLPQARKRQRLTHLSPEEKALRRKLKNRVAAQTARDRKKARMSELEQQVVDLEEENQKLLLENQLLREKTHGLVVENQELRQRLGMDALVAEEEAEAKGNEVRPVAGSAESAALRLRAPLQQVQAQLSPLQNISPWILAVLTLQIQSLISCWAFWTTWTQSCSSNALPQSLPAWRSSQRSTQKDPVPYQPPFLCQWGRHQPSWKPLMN

Assay [16] concerns the target Steroid hormone receptor ERR1 (Homo sapiens) (UniProt P11474). The assay is described as follows: ATG_ERRa_TRANS: Attagene TRANS-FACTORIAL HepG2 Assay for human Estrogen-Related Receptor alpha (ERRa) (AID 2282971; active means hit-call score of the fitted dose curve at least 0.9, where 1 is the maximum). The conditions noted are these: HepG2 Attagene TRANS reporter, ERRa transactivation. The procedure, abridged: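 Reporter transcript induction was quantified by RT-PCR and capillary electrophoresis of FAM-labelled, HpaI-cut products after 24 h treatment of HepG2 cells carrying transiently transfected GAL4-UAS reporter units and an exogenous ERRa-Gal4 fusion; activity scored as increase over DMSO.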

Assay [17] in a line: ATG_GAL4_TRANS: Attagene TRANS-FACTORIAL HepG2 Assay for GAL4 (Internal Marker) (AID 2282976; active means hit-call score of the fitted dose curve at least 0.9, where 1 is the maximum). The settings on record: HepG2 Attagene TRANS GAL4 internal marker reporter. The procedure, abridged: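 First, HepG2 cells were transfected with reporter units under GAL4-UAS control. Next, they were treated with chemical for 24 h. Finally, RNA was reverse-transcribed, PCR-amplified, FAM-labelled and resolved by capillary electrophoresis, with induction scored against DMSO.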

A short description of assay [18]: ATG_M_19_TRANS: Attagene TRANS-FACTORIAL HepG2 Assay for M19 Transcription Factor (Internal Marker) (AID 2282974; active means hit-call score of the fitted dose curve at least 0.9, where 1 is the maximum). The conditions noted are these: HepG2 Attagene TRANS-FACTORIAL M19 internal marker reporter. In outline: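 Gain-of-signal in reporter mRNA, relative to DMSO, was scored from capillary electrophoresis fluorescence. HepG2 cells carried transiently transfected multiple reporter transcription units and were incubated with test chemicals for 24 h.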

Assay [19] concerns the target Estrogen-related receptor gamma (Homo sapiens) (UniProt P62508). The assay is described as follows: ATG_ERRg_TRANS: Attagene TRANS-FACTORIAL HepG2 Assay for human Estrogen-Related Receptor gamma (ERRg) (AID 2282977; active means hit-call score of the fitted dose curve at least 0.9, where 1 is the maximum;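 further: hits increase reporter signal over DMSO so potencies reflect activators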). The conditions noted are these: HepG2 Attagene TRANS reporter, ERRg transactivation. The procedure, abridged:
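Readout: fluorescent reporter-mRNA fragments resolved by capillary electrophoresis after RT-PCR and HpaI cut. Cells: transiently transfected HepG2 carrying GAL4-UAS reporters driven by exogenous NR-Gal4 chimeras, dosed 24 h. Activity fitted upward relative to DMSO baseline.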

Records with an inconclusive call do not appear. The source made the active and inactive calls. How the source made its calls, unless noted: active means hit-call score of the fitted dose curve at least 0.9, where 1 is the maximum; inactive means score below 0.9.

Sequence of Signal transducer and activator of transcription 3 (Homo sapiens) (P40763 whole entry, looked up): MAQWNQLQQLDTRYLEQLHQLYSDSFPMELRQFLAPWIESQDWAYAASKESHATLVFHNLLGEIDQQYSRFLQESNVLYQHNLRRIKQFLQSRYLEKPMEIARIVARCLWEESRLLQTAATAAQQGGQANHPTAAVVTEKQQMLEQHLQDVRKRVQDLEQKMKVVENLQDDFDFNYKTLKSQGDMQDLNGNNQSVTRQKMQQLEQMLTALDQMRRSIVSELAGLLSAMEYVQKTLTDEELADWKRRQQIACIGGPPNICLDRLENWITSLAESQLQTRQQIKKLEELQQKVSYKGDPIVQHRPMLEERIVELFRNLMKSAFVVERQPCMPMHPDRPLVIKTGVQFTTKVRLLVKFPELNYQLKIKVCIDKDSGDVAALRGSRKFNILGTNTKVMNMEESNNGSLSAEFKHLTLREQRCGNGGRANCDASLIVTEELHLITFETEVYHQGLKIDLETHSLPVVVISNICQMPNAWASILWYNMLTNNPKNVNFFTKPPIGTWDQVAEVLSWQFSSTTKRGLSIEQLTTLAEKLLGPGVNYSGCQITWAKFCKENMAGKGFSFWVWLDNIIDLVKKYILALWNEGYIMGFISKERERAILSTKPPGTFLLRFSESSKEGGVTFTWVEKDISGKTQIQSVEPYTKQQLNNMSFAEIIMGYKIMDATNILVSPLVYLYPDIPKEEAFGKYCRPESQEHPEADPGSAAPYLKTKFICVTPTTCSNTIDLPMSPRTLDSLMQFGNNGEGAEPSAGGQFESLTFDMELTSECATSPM
Sequence of Transcription factor Sp1 (Homo sapiens) (P08047 whole entry, looked up): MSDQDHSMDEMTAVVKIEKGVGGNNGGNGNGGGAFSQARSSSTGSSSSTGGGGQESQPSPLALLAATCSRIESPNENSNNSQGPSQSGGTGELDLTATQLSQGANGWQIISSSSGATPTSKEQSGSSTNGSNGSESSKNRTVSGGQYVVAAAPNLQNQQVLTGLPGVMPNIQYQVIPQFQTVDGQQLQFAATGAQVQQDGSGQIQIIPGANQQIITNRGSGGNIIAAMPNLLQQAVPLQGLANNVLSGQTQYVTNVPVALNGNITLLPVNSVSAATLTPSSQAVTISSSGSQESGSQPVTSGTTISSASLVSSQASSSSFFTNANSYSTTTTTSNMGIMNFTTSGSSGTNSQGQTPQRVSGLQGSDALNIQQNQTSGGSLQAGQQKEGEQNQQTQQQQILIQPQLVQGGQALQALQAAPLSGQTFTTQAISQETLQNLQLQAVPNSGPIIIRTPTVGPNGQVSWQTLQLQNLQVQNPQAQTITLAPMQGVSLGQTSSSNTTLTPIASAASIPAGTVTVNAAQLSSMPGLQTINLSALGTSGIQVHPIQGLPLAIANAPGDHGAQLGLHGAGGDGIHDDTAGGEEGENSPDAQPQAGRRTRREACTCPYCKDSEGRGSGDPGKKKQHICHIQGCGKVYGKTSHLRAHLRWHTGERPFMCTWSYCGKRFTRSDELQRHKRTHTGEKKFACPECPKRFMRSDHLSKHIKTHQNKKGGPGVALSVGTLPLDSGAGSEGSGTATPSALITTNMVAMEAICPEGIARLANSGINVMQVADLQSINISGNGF
Sequence of Paired box protein Pax-6 (Homo sapiens) (P26367 whole entry, looked up): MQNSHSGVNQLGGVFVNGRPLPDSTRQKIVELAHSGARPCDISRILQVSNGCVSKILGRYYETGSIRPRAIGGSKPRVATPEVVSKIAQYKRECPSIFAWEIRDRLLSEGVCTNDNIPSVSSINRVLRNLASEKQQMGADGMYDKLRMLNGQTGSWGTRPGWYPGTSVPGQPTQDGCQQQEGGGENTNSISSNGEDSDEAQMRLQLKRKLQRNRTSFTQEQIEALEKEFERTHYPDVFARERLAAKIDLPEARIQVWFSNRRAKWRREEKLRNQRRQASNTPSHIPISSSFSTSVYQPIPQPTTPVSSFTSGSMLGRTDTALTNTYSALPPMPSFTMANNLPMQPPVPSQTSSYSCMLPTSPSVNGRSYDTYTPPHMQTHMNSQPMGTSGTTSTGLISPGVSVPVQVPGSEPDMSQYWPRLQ
Sequence of Estrogen receptor (Homo sapiens) (P03372 whole entry, looked up, the tested form may be a part): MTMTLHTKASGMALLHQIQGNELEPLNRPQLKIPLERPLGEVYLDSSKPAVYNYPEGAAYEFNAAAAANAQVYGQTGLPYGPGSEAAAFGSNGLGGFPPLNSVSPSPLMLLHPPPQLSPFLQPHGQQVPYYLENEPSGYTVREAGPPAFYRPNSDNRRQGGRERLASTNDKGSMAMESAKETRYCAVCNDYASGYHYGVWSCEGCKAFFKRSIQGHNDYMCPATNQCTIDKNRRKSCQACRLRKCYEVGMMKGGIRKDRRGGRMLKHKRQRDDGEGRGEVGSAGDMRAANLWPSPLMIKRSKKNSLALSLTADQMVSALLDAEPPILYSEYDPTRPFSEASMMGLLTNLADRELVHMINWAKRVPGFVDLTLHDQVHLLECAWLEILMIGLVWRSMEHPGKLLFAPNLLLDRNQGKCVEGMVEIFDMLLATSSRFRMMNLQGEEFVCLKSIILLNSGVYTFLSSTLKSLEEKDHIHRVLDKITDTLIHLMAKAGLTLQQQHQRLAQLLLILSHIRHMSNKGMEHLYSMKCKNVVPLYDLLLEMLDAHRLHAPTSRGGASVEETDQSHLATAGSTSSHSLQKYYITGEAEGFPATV
Sequence of Estrogen-related receptor gamma (Homo sapiens) (P62508 whole entry, looked up, the tested form may be a part): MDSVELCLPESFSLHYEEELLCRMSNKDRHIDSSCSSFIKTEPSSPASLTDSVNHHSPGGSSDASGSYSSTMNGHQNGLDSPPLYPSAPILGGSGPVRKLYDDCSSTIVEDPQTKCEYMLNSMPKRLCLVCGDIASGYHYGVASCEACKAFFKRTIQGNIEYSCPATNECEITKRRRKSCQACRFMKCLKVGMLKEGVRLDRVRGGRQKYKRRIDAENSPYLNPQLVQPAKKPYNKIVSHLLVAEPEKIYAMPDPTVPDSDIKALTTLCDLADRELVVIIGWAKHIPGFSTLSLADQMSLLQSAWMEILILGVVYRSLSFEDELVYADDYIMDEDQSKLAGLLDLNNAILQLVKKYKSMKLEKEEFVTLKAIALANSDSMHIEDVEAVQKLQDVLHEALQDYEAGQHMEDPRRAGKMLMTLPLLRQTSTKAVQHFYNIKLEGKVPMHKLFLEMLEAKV
Sequence of Steroid hormone receptor ERR1 (Homo sapiens) (P11474 whole entry, looked up, the tested form may be a part): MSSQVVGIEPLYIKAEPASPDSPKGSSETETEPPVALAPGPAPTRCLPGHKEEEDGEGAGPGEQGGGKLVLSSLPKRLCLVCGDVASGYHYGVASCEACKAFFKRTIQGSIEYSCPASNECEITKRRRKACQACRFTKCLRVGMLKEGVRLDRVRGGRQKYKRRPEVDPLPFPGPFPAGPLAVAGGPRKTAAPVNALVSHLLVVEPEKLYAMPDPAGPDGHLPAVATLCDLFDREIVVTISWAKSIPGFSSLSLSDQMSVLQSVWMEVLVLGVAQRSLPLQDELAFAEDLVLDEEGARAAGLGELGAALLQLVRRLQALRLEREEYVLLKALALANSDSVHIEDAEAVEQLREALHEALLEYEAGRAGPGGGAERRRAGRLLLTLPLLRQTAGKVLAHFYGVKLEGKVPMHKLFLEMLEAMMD

Usually AC50 stands for the concentration at which the activity in the assay is half-maximal. In the case of `CN(C)c1ccc(C(=N)c2ccc(N(C)C)cc2)cc1`, the AC50 in [1] was 3.16 µM (active); in assay [2] it was 5.82 µM (active); in assay [4], 1.28 µM (active); in assay [10] it was 9.76 µM (active); in assay [13], 1.29 µM (active); in assay [15], 1.21 µM (active). In addition, the molecule was called inactive in assay [3], in assay [5], in assay [6], in assay [7], in assay [8] and in assay [9]. The result in assay [11], in assay [12] and in assay [14] was inactive.

`Cc1cccc(C(=O)O)c1`: the molecule was called inactive in assay [1], in assay [2], in assay [3], in assay [4], in [5] and in assay [6]. Moreover, the outcome in assay [7], in [8], in assay [9], in assay [10], in [11] and in [12] was inactive. In addition, the outcome in assay [13], in assay [14], in [16], in assay [15] and in assay [17] was inactive.

Take `C#CC1(O)CC[C@H]2[C@@H]3CCC4=CCCC[C@@H]4[C@H]3CC[C@@]21C` (some centres not stated): the molecule was called inactive in [1], in assay [5], in assay [6], in assay [8], in [13] and in assay [15]. For the same molecule, the call in assay [18], in [17] and in assay [19] was inactive. For the same molecule, the AC50 in assay [2] was 2.58 µM (active); in [3], 33.4 µM (active); in [4], 41.7 µM (active); in [7], 27.4 µM (active); in assay [9], 16.7 µM (active); in assay [10], 33.4 µM (active). For the same molecule, the AC50 in assay [11] was 16.8 µM (active); in [12], 9.28 µM (active); in assay [14] it was 0.00914 µM (active).

Regarding `CCCCCCCCCCOC(C)=O`, the result in assay [1], in [2], in assay [3], in assay [4], in [5] and in assay [6] was inactive. Also, the molecule was classed as inactive in [7], in assay [8], in assay [9], in [10], in assay [11] and in assay [12]. Further, the result in assay [13], in assay [15], in assay [18] and in assay [17] was inactive. In assay [14], the AC50 was 47.2 µM (active).
